JMJD2A Tudor: inhibitors of human JMJD2A Tudor domain | O75164 | AlphaScreen JMJD2A-Tudor / H3K4me3 peptide binding | Potency, µM (titrated, usually from 114 µM), inactives show at the top dose activity change, negative = inhibition, hits mostly inhibitors | 390,000 tested, 4.4% active | AID 504339; note: potency is the fitted concentration of half-maximal effect; % is set by controls: 0 for no effect and ±100 for the full control effect; nearly all actives have a fitted effect of over 50% in size
PLK1 PBD inh: inhibitors of human PLK1 polo-box domain binding; Plk1 PBD binding of FITC phosphopeptide, fluorescence polarization; Potency, µM, for inactives: max response, negative = inhibition, usual class: inhibitors; 360,000 tested, 2.8% active; note: potency is the fitted concentration of half-maximal effect; series mostly up to about 57 µM; % is set by controls: 0 for no effect and ±100 for the full control effect; nearly all actives have a fitted effect of over 65% in size
Target sequence (P53350 whole entry, looked up, the tested form may be a part): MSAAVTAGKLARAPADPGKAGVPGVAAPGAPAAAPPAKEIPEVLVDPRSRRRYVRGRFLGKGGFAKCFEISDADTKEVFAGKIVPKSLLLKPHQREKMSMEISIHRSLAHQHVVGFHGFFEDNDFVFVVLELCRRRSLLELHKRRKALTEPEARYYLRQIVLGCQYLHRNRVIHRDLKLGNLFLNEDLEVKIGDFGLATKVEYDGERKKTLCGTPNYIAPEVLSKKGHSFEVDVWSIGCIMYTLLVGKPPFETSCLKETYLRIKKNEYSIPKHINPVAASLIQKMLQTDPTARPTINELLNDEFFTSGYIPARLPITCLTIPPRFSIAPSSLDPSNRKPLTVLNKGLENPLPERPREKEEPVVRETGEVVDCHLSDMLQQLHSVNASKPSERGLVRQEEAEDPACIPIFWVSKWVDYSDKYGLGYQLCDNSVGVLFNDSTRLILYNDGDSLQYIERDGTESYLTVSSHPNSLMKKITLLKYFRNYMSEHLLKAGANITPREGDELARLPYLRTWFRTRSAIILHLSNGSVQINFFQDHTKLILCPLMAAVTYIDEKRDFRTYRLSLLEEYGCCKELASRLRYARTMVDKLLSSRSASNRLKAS
BAZ2B block: BAZ2B (human) inhibition; Q9UIF8; AlphaScreen BAZ2B-H3K14Ac peptide displacement; Potency, µM (doses to about 114 µM), inactives show at the top dose activity change, negative = inhibition, hits mostly inhibitors; 360,000 tested, 4.4% active; note: potency is the fitted concentration of half-maximal effect; % is set by controls: 0 for no effect and ±100 for the full control effect; nearly all actives have a fitted effect of over 60% in size
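Compounds, titrated to a top concentration of 110 uM, were incubated 30 min at room temperature with preformed BAZ2B/acetyl-K14 H3 peptide complex (50 nM each). Proximity signal was measured by AlphaScreen after 20 min with beads.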
PI5P4Ka inh: blocks human PI5P4K alpha kinase activity; P48426; PI5P4Kalpha enzyme, ADP-Glo luminescence, 60 min; active compounds read low; max response, %; 330,000 tested, 1.2% active; AID 652105; active = max response of -50% or lower; inconclusive = between -30% and -50%; inactive = -30% or higher; note: value at the top dose of about 77 µM; % is set by controls: 0 for no effect and ±100 for the full control effect
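Compounds were pin-transferred onto PI5P4Kalpha and substrate in HEPES pH 7.4 buffer with EGTA, CHAPS and 5% DMSO. ATP (5 microM final) started the reaction, which ran 60 minutes at room temperature before ADP-Glo detection.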
HP1b chromo inh: blocks HP1-beta chromodomain binding to methylated histone tails. P83916. AlphaScreen HP1-beta / biotin-H3K9me3 peptide binding. 390,000 tested, 0.56% active. Potency, µM (doses to about 114 µM), for the others: at the top dose activity change, negative = inhibition, most hits filed as inhibitors. AID 540317; note: potency is the fitted concentration of half-maximal effect; nearly all actives have a fitted effect of over 70% in size
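Compound inhibition of the preformed complex between 50 nM HP1-beta and 50 nM biotinylated H3K9me3 peptide was read by AlphaScreen. Buffer was PBS pH 7.4 with 0.01% Tween-20. Incubations ran 30 min at room temperature, with 10 ug/mL donor/acceptor beads.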
G9a inh: G9a (human) methyltransferase inhibition; Q96KQ7; G9a H3K9 monomethylation, AlphaScreen, 2 h; Potency, µM (top dose mostly 102 µM), without a hit: at the top dose activity, negative = inhibition, usual class: inhibitors; 350,000 tested, 8.8% active; AID 504332; note: potency is the fitted concentration of half-maximal effect; % is set by controls: 0 for no effect and ±100 for the full control effect; nearly all actives have a fitted effect of over 75% in size
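Step 1: enzyme (final 20 nM) with compound, 15 min RT. Step 2: substrate peptide 500 nM and SAM 20 uM, 2 h RT. Step 3: anti-H3K9me1 antibody and AlphaScreen beads, 10 min, then plate read.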
ADP-Glo interf: ADP-Glo luciferase interference, PI5P4K counter-screen; shares compounds with PI5P4Ka inh; ADP-Glo detection counter-screen, luciferase luminescence, no enzyme; Potency, µM (top dose mostly 76.9 µM), inactives show at the top dose activity change, negative = inhibition, most hits filed as inhibitors; 1,100 tested, under 10 active
* = called active by the depositor; ? = inconclusive; · = no result shown; ! = not confirmed by another sample; [ ] = another dose, or the depositor's remark. In the library only some 12% were active in any assay of this set; here they are far more common. Unless noted, calls come from the whole dose curve; as a rule, active = well fitted curve in the direction sought with a large enough effect; inconclusive = small, poorly fitted or top-dose-only effect, or another doubt; inactive = no such curve, though single readings can be large; an effect the other way counts as inactive or inconclusive.

SMILES	JMJD2A Tudor	PLK1 PBD inh	BAZ2B block	PI5P4Ka inh	HP1b chromo inh	G9a inh	ADP-Glo interf
O=C(COC(=O)CN1C(=O)C2CCCCC2C1=O)NNC(=O)c1ccc(Cl)cc1 (configuration not stated)	-8%	-4%	-4%	-3	44%	4%	·
CCOC(=O)/C=C/C(=O)OCC(=O)N1CCN(C(=O)c2ccco2)CC1	-18%	-18%	-28%	-16	7%	-21%	·
O=C1C[C@H](c2ccc(-c3ccccc3)cc2)N1S(=O)(=O)c1ccccc1[N+](=O)[O-]	-19%	·	·	·	11%	·	·
Nn1cc(-c2ccccc2)nc1SCC(=O)NC1CCS(=O)(=O)C1 (configuration not stated)	-14%	-8%	-25%	0	47%	-39%[59 µM]	·
COC(=O)c1c(NC(=O)CN2CCC3(O)CCCCC3C2c2ccc(OC)cc2OC)sc(C)c1C (configuration not stated)	?	21µM*	-20%	-51*	?	28µM*	7%
COc1cc(/C=C2\C(=N)N3N=C(S(C)(=O)=O)SC3=NC2=O)ccc1OCCOc1ccc(C)cc1	-19%	?	-32%	?	?	?	·
Cc1ccc(S(=O)(=O)N2[C@@H](c3ccc(C(C)(C)C)cc3)C(C(=O)O)=CC[C@H]2c2ccc(C(C)C)cc2)cc1	79µM*	17µM*	·	-63*	9%	·	-10%
Cc1ccc([N+](=O)[O-])cc1S(=O)(=O)Nc1ccc(C(=O)N2CCN(C(=O)c3ccco3)CC2)cc1	79µM*	0%	?	-53*	-12%	-11%[2.33 µM]	0%
FC(F)(F)C1=Nc2cccc3cccc(c23)N1	?	7.5µM*	?	-82*	-21%	2%[0.501 µM]	-5%
O=C1NC(c2cccc(Br)c2)=N/C1=C\c1ccco1	?	-10%	?	?	10%	?	·
CCN1CCN(Cc2ccc(NC(=O)c3ccc(C)c(NC(=O)c4csc(-c5ccncc5)n4)c3)cc2C(F)(F)F)CC1	?	-1%	?	-65*	11%	13%[12.7 µM]	4%
N#CCCN=C(NS(=O)(=O)c1ccccc1)c1ccccc1	-11%	-5%	-2%	-1	-6%	4%	·
NC(=O)c1c(NC(=O)CN2CCN(S(=O)(=O)c3ccccc3)CC2)sc2c1CCC2	-30%	-29%	-11%	-65*	-10%	17%[12.7 µM]	0%
CC(=O)c1ccc(NC(=O)c2noc3c2CCC3)cc1	-15%[11.4 µM]	-23%	56µM*	-58*	?	40µM*	-3%
Cc1sc(NC(=O)c2sc3nc4c(C)cccc4cc3c2N)c(C#N)c1C	-31%	?	?	-63*	11%	-89%[2.33 µM]	-6%
O=C(Cn1ccc2cc(S(=O)(=O)N3CCCCCC3)ccc21)NCCc1ccc(Cl)cc1	-19%	·	-18%	·	-8%	-28%[59 µM]	·
CC(C)CN(C(=O)CCCSc1nc2ccccc2[nH]1)c1c(N)n(Cc2ccccc2)c(=O)[nH]c1=O	-11%	-15%	-7%	1	19%	-47%	·
COc1cccc(NC(=O)CN(C)C(=O)c2cc(-c3ccco3)nc3ccccc23)c1	18µM*	-19%	79µM*	-60*	?	50µM*	-9%
O=C(OCc1cc(=O)n2nc(C3CCCCC3)sc2n1)c1ccc(F)cc1	-4%	·	-13%	·	28%	-27%[59 µM]	·
Cc1nn(-c2ccc(Cl)cc2)c(=O)c2ccccc12	-9%	-8%	1%	2	36%	7%	·
O=C(CNC(=O)c1cccc(OC(F)F)c1)OCc1cc(=O)n2cc(Br)ccc2n1	?	-28%	?	-56*	-5%	15%[59 µM]	-3%
Cc1noc(-c2ccc(N3CCCCC3)c([N+](=O)[O-])c2)n1	-2%	·	0%	·	46%	?	·
Cc1ccc(NC(=O)c2ccc3c(c2)NC(=O)CS3)nc1	-21%	?	-18%	-57*	?	10µM*	-9%
Cc1ccc(CCNC(=O)CCCn2c(=O)c3cccn3c3ccc(F)cc32)cc1	-16%	·	-21%	·	17%	0%[59 µM]	·
CCCOc1cccc(C(=O)N2CCCCC2CCN2CCCCC2)c1 (configuration not stated)	-19%	·	-10%	·	19%	-4%[59 µM]	·
SMILES	JMJD2A Tudor	PLK1 PBD inh	BAZ2B block	PI5P4Ka inh	HP1b chromo inh	G9a inh	ADP-Glo interf
CCN(CC)C(=O)CC(c1cc(OC)c(OC)c(OC)c1)c1c(OC)cc(OC)c2c(-c3ccccc3)cc(=O)oc12 (configuration not stated)	56µM*	?	50µM*	-56*	0%	?	3%
COc1cccc(CN2CCCN(CC(=O)Nc3ccc4c(c3)OCCO4)S2(=O)=O)c1	-5%	·	-24%	·	17%	-1%[12.7 µM]	·
COc1ccc(/C(O)=C2/C(=O)C(=O)N(CC3CCCO3)C2c2cccc(OC)c2)cc1 (configuration not stated)	-34%	0%	-13%	·	23%	-35%[59 µM]	·
COc1ccc(N2Cc3cccc(C(=O)N4CCN(C(=O)c5ccco5)CC4)c3C2=O)cc1	50µM*	?	50µM*	-84*	?	45µM*	-5%
CNC(=O)COC(=O)c1cc(-c2ccco2)nc2ccccc12	20µM*	24µM*	50µM*	-87*	45µM*	10µM*	1%
CN1CCN(c2nc3c(=O)[nH]c(N)nc3n2C2OC(CO)C(O)C2O)CC1 (configuration not stated)	-10%	·	·	·	27%	·	·
CC(=O)Nc1cccc(-c2ccnc3c2CC(C(=O)NCc2ccco2)O3)c1 (configuration not stated)	·	-1%	·	-50*	·	·	5%
COc1ccc(NC(=O)c2cccnc2)cc1	-8%	-9%	6%	-2	30%	51%	·
CCN(CC)C(=O)COC(=O)c1cc(-c2ccco2)nc2ccccc12	56µM*	?	22µM*	-69*	?	4µM*	-1%
CC[C@]12CCCN3CCc4c(n(c5ccccc45)[C@](O)(C(=O)OC)C1)[C@@H]32	-3%	-8%	26%	8	22%	2%[12.7 µM]	·
CC1CN(Cc2c(O)ccc3c(=O)c(-c4ccccc4)coc23)CC(C)O1 (configuration not stated)	-4%	-11%	-9%	0	19%	-9%	·
Cc1cccc(-c2[nH]c(C(C)(C)C)nc2-c2ccc3nccnc3c2)n1	·	·	·	·	·	2%[59 µM]	·
CCNC(=O)C1(C)CCN(C(=O)c2cc(F)ccc2C)C1 (configuration not stated)	·	-8%	·	-4	·	·	·
CC(=O)c1cccc(NC(=O)C(CC(C)C)NS(=O)(=O)c2ccc3c(c2)CCN3C(C)=O)c1 (configuration not stated)	-13%	·	·	·	29%	-44%[59 µM]	·
CC(C)C(=O)Nc1ccccc1N1CCN(S(C)(=O)=O)CC1	-17%	-7%	-1%	0	8%	9%[59 µM]	-5%
